# Only some compounds are listed: those with a hit (about 1.1% of all), similar ones and a draw of the others.
# MOR-DOR ag – agonists of human mu-delta opioid receptor heterodimerization; 0.3% of 340,000 active; P35372+P41143; cells, OPRM1-OPRD1 heterodimerization, luminescence; activation, % at 9.3 µM; in the data active = activation above about 18%;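 note: 0% = vehicle-treated cells and 100% = reference agonist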
# HTR5A ag – activates human HTR5A in OPRM1-OPRD1 agonist counter-screen. HTR5A agonist assay, luminescence, cell-based. activation, % at 9.3 µM. P47898. AID 504692. 0.61% of 340,000 active; in the data active = activation mostly above about 9.5%, no sharp cut-off; inactive = mostly below about 7.6%;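 note: 0% = cells with vehicle only and 100% = reference agonist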
# Target sequence (P47898 whole entry, looked up): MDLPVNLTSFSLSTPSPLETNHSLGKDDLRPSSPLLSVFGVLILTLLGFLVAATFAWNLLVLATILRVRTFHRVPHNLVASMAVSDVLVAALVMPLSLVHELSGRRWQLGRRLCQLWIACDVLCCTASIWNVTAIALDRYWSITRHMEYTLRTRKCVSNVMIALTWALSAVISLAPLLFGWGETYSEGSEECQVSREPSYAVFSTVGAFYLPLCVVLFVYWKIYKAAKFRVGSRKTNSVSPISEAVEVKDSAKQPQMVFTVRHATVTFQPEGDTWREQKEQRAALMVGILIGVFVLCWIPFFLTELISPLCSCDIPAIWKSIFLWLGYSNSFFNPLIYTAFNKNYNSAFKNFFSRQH
# HTR5A inv ctr – HTR5A inverse agonism, opioid heterodimer counter-screen; inhibition, % at 9.3 µM; AID 504634; 0.083% of 340,000 active; HTR5A cell line, luminescence; P47898; in the data active = inhibition mostly above about 23%, no sharp cut-off; inactive = mostly below about 18%;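 note: 0% = cells with DMSO and 100% = no-cell wells with DMSO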
# A1 inh – inhibitors of the anti-apoptotic protein A1, read as caspase activation; MEF A1-2A-BIM cells, Caspase-Glo 3/7 luminescence, 3 h; percent of clofoctol response, vehicle zero; caspase activation, % (concentration not given with the values); 0.066% of 330,000 active;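 active = over half of replicate activation scores above 10%, or exactly half above 10 with the replicate mean above 10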
# OPRM1-OPRD1 inv – mu-delta opioid heterodimer inverse agonism; 0.21% of 340,000 active; cell-based MOR-DOR heterodimer luminescence; P35372+P41143; inhibition, % at 9.3 µM; in the data active = inhibition above about 22%, passing the limit was not always enough;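 note: 0% = cells with DMSO and 100% = wells without cells with DMSO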
# Numbers without * were called inactive; x = not tested or not shown.
SMILES,MOR-DOR ag,HTR5A ag,HTR5A inv ctr,A1 inh,OPRM1-OPRD1 inv
COc1ccc(C(=O)OCC(=O)N(C)C2CCS(=O)(=O)C2)cc1S(=O)(=O)N(C)Cc1ccccc1 (centres undefined),-3.6,-4.3,11.7,0.0,18.7
N#C/C(=C(/O)c1ccco1)c1nc2ccccc2[nH]1,-2.3,10.9*,-28.1,-1.7,11.8
O=c1ccc2ccc(OCc3ccccc3)cc2o1,-0.8,1.1,-4.1,-1.6,4.2
Cc1cc(NC(=O)CSc2nnc(-c3c[nH]c4ccccc34)n2-c2ccc(Cl)cc2)no1,20.7*,13.5*,-27.5,-1.2,-112.0
O=C(NCCOc1ccccc1F)C1CCC(=O)N(CC2CCCCC2)C1 (centres undefined),-1.2,-0.4,6.0,x,6.6
Cc1cc(C)c(S(=O)(=O)N2CCCOC2CNC(=O)C(=O)NCCc2c[nH]c3ccccc23)c(C)c1 (centres undefined),3.7,11.5*,-16.0,-0.5,-19.2
CCN(c1cccc(C)c1)S(=O)(=O)c1ccc2c(c1)CCCN2C(C)=O,-1.0,1.4,-17.5,-0.5,5.4
COC(=O)c1cccc(NC(=O)Nc2ccccc2OC)c1,0.1,5.6,-0.1,-6.2,-0.5
Cc1ccc(-c2nnc(N3CCOCC3)c3ccccc23)cc1S(=O)(=O)N(C)C,-3.0,0.8,-3.0,x,14.1
O=C(Nc1ccc(Cl)cc1)c1nc[nH]c1C(=O)NCCCNC(=O)c1[nH]cnc1C(=O)Nc1ccc(Cl)cc1,x,x,x,12.9*,x
Cc1ccc2nc(N(CCN(C)C)C(=O)c3ccc4c(c3)OCCO4)sc2c1,-2.4,13.6*,-40.1,-0.6,13.2
CCCC(=O)Nc1nnc(S(=O)(=O)N(CC(C)C)c2ccccc2)s1,-0.5,-2.3,8.9,0.2,2.3
CSC[C@@H]1NC(=S)N(c2ccc(C)cc2)C1=O,-1.9,-2.8,6.9,23.2*,12.6
Cc1cc(NC(=O)c2ccc(COc3ccccc3Cl)o2)no1,2.9,9.7*,-11.6,-0.3,-15.1
COc1ccc(N=CC2=C(O)CC(c3ccccc3)CC2=O)c(OC)c1 (centres undefined),-2.5,-2.3,-5.8,0.0,13.1
COc1ccccc1NC(=O)C(C)OC(=O)C1CCN(S(=O)(=O)c2ccccc2C(F)(F)F)CC1 (centres undefined),-0.4,0.0,0.1,x,2.3
CC(C)c1ccc(OCC(O)CNC(C)c2ccccc2)cc1 (centres undefined),4.0,11.7*,-41.5,0.6,-18.0
O=C(NCCO)C(=O)NCC1OCCCN1S(=O)(=O)c1cccs1 (centres undefined),-0.6,1.5,-3.9,-0.4,2.9
COC(=O)CSc1nc2c(cnn2-c2ccc(F)cc2)c(=O)[nH]1,-1.7,-1.2,4.3,0.2,7.7
Cc1nc(N2CCCCC2)c2c(C)c(C(=O)Nc3cccc(C(F)(F)F)c3)sc2n1,10.0,14.2*,0.0,0.2,-68.4
O=C1C(Nc2ccccc2)=CC(c2ccc(O)cc2)N1c1ccccc1 (centres undefined),-2.6,12.5*,-0.3,0.6,13.9
COc1ccc(-n2cc3ccc([N+](=O)[O-])cc3n2)cc1,0.9,2.8,-10.7,-6.4,-5.0
CCCCOc1cccc(C2C(C(=O)c3ccc(C)o3)=C(O)C(=O)N2Cc2ccco2)c1 (centres undefined),-1.1,12.9*,-47.3,-2.1,6.4
Cc1cccc(C)c1NC(=O)C(=O)NCCc1c[nH]c2ccccc12,-1.7,0.5,-11.9,0.0,8.7
S=C(NNc1ccnc2cc(Cl)ccc12)Nc1ccccc1Cl,4.5,1.9,-28.7,-0.1,-23.4
SMILES,MOR-DOR ag,HTR5A ag,HTR5A inv ctr,A1 inh,OPRM1-OPRD1 inv
CC(=O)N[C@@H](Cc1c[nH]c2ccccc12)C(=O)NCCc1ccc(S(N)(=O)=O)cc1,-2.6,-0.1,0.5,-0.5,12.1
COc1ccc(S(=O)(=O)Cc2ccc(C(=O)N3CC(C)CC(C)C3)o2)cc1 (centres undefined),0.0,13.2*,-36.4,x,-0.2
CN(C(=O)COC(=O)C12CC3CC(CC(Cl)(C3)C1)C2)c1ccccc1,4.4,11.2*,-40.2,0.3,-23.1
Cc1ccc(C)c(-n2nnnc2SCC(=O)NCCC2=CCCCC2)c1,4.5,4.4,-9.2,x,-22.7
Cc1ccc(S(=O)(=O)CCC(=O)OCC(=O)c2ccc(C)c(C)c2)cc1,-1.8,2.1,-29.4,0.1,9.7
NNc1nc(-c2ccccc2)cc(-c2ccccc2)n1,-11.2,-15.5,42.6*,-0.1,51.7*
Cc1c(C(=O)OCC(=O)Nc2ccc(S(N)(=O)=O)cc2)oc2c1ccc1ccccc12,10.0,11.7*,-20.7,2.4,-48.4
Cn1c(=O)n(C)c2cc(NC(=O)c3cc4ccccc4o3)ccc21,-3.6,1.1,10.7,-0.2,21.1
NC(=O)c1ccc[n+](Cc2ccc(-c3ccccc3)cc2)c1,-0.6,0.3,-1.0,2.1,2.7
Cc1cccc(NC2=C/C(=N/S(=O)(=O)c3cccs3)c3ccccc3C2=O)c1,10.9,1.5,-5.6,-0.1,-56.5
CCC(=O)c1ccc(OCC(O)CNC(C)c2ccccc2)cc1 (centres undefined),2.2,1.5,-5.0,0.2,-12.8
Cc1ccc(Nc2cc(C)nn2-c2nc(C)cc(C)n2)cc1,-1.9,-1.7,-1.0,-0.8,10.7
COc1cc2c(cc1OC)C(c1ccc(OC)c(OC)c1OC)CC(=O)N2 (centres undefined),-2.1,10.0*,-37.0,1.0,9.7
CCCS(=O)(=O)N1CCCC(C(=O)NCCCN2CCN(c3ccc(F)cc3)CC2)C1 (centres undefined),1.2,10.8*,-20.9,-0.1,-7.1
O=C(NCc1ccccc1Cl)c1cccc2c1C(=O)c1ccc(-c3ccc(OC(F)(F)F)cc3)cc1S2(=O)=O,3.0,0.9,-3.4,10.4*,-18.4
O=C(C1=C(O)C(=O)N(CCN2CCOCC2)C1c1ccc(F)cc1)c1cc2ccccc2o1 (centres undefined),-1.9,0.8,-3.3,0.1,10.1
CC1Nc2ncnc(N3CCN(c4ccccc4)CC3)c2N(Cc2ccc(Br)cc2)C1=O (centres undefined),-12.7,-24.6,69.1*,-0.6,70.8*
CCc1ccc(N(CC(=O)Nc2ccc(OC)cc2OC)S(C)(=O)=O)cc1,-2.2,-5.8,14.2,0.4,10.9
CC(=O)C(Cl)C(=O)Nc1ccccc1 (centres undefined),-14.9,-4.9,-1.1,x,74.5*
COc1ccc(CNS(=O)(=O)c2ccc(F)c(C(=O)Nc3ccccc3OC)c2)cc1,2.8,9.5*,-23.3,-0.3,-14.8
Cc1cccc(C)c1OCc1cc(C(=O)N(Cc2c(C)nn(C)c2C)C2CC2)no1,2.1,11.4*,-9.8,-0.1,-11.3
CCC(=O)NC(=S)Nc1cccc(Cl)c1N1CCCCC1,3.0,4.3,-2.4,0.7,-16.4
S=c1nc2ccccc2c2nc(-c3ccccc3)[nH]n12,-1.0,9.2*,-5.8,-1.1,5.4
CCOC(=O)C1=C(CC)OC(N)=C(C#N)C1c1cccs1 (centres undefined),3.5,10.9*,-36.1,0.3,-19.6
O=C(NCc1ccccn1)Nc1cccc(Cl)c1Cl,-1.1,5.2,-13.2,-0.6,4.4
Cc1cc(C)c(C)c(S(=O)(=O)N2CCN(C(=O)C3CCC3)CC2)c1C,0.9,1.6,-4.1,0.3,-5.8
